High-throughput results (PubChem)
Only a selection was taken, and hits are over-represented in it overall.
IDE_exosite_inh – exo-site inhibitors of human IDE, primary screen, biochemical, fluorescence anisotropy, probe displacement; purified IDE, FL-6b probe fluorescence polarization; stronger effect = lower value; AID 1259349, 2017; hit rate 6.3% among 17,000; z-score at 20 µM;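 active = z-score of -3 or lower, meaning strong loss of probe binding signal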;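 also: His-tagged human IDE residues 42-1019 made in E. coli with 30 nM FL-6b probe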
Active calls of the source: *.

SMILES IDE_exosite_inh
Cc1noc(C)c1S(=O)(=O)N(C)C[C@@H]1OCc2ccccc2-c2c(n(C)c3ccccc23)C(=O)N([C@@H](C)CO)C[C@@H]1C -1.1
CS(=O)(=O)N1CCCCN2[C@H](C1)[C@H](c1ccc(C3=CCCC3)cc1)[C@@H]2CO 2.96
CO[C@H]1CN(C)C(=O)c2ccc(NC(=O)c3cc(C)on3)cc2OC[C@H](C)NC[C@@H]1C 1.87
CN1c2ccc(Br)cc2[C@H]2[C@H](CCN2C(=O)CN2CCOCC2)[C@H]1CO 2.63
O=C(c1cnccn1)N1CC(=O)N2[C@@H](CO)[C@H](c3ccc(-c4ccc(F)cc4)cc3)[C@@H]2C1 1.29
O=C(Nc1ccc(F)cc1)N1CC(=O)N2[C@H](CO)[C@@H](c3ccc(C#Cc4ccccc4)cc3)[C@@H]2C1 0.864
N#C[C@@H]1[C@@H](c2ccc(-c3cccnc3)cc2)[C@H](CO)N1C(=O)C1CC1 0.442
COCC(=O)N1CCCCN2[C@H](CO)[C@H](c3ccc(C#Cc4ccc(OC)cc4)cc3)[C@@H]2C1 -8.49*
O=C(NC1CCCCC1)N1CC(=O)N2[C@H](CO)[C@H](c3ccc(/C=C/c4ccccc4)cc3)[C@@H]2C1 -10.3*
CS(=O)(=O)N1CCCCN2[C@H](C1)[C@H](c1ccc(Br)cc1)[C@@H]2CO -0.69
O=C(NC1CCCCC1)N1CC2(C1)[C@H](c1ccccc1)[C@H](CO)N2CC1CCCC1 0.347
O=C(c1ccccn1)N1CC(=O)N2[C@H](CO)[C@H](c3ccc(C#Cc4ccccc4)cc3)[C@H]2C1 -14.3*
CCC(=O)N1CC(=O)N2[C@H](CO)[C@H](c3ccc(-c4cccnc4)cc3)[C@H]2C1 -3.12*
CCCC#Cc1ccc([C@@H]2[C@@H](CO)N3C(=O)CN(C(=O)Nc4ccccc4F)C[C@H]23)cc1 2.31
C[C@@H]1CCn2cc(nn2)COC[C@H](c2ccccc2)NC1=O -0.21
O=C(CC(F)(F)F)N1C[C@H]2[C@@H](c3ccccc31)[C@H](CO)N2C(=O)C1CCCCC1 0.018
COCCN(C[C@H]1N[C@H](CO)[C@@H]1c1ccc(-c2cccc(C#N)c2)cc1)C(C)=O 0.682
COc1cccc(-c2ccc([C@H]3[C@@H](CO)N4C(=O)CN(C(=O)C5CCOCC5)C[C@@H]34)cc2)c1 -4.45*
O=C([C@@H]1[C@@H](CO)[C@@H]2Cn3c(cccc3=O)[C@@H]2N1C(=O)CC1CC1)N1CCc2ccccc2C1 1.09
COc1ccc(C#Cc2ccc([C@H]3[C@@H](CO)N4C(=O)CN(C(C)=O)C[C@H]34)cc2)cc1 1.71
COc1ccc(-c2ccc([C@@H]3[C@@H](CO)N4C(=O)CN(C(=O)C5CC5)C[C@@H]34)cc2)cc1 -2.52
COC(=O)c1ccc(CN2CC(=O)N3[C@H](CO)[C@H](c4ccc(Br)cc4)[C@@H]3C2)cc1 -0.792
COc1cccc(-c2ccccc2[C@@H]2[C@H](C#N)N(C(=O)Cc3ccccc3)[C@H]2CO)c1 0.948
O=C(c1cnccn1)N1CC(=O)N2[C@H](CO)[C@@H](c3ccc(C#CCC4CCCC4)cc3)[C@@H]2C1 2.12
C/C=C/c1ccc([C@H]2[C@@H](CO)N(C(=O)CC)[C@H]2CN(C)C(=O)NC(C)C)cc1 0.821
CCC(=O)N1CC(=O)N2[C@@H](CO)[C@@H](c3ccc(C#CCc4ccccc4)cc3)[C@@H]2C1 -7.4*
CCCNC(=O)N1[C@H](C#N)[C@H](c2ccc(C3=CCCCC3)cc2)[C@@H]1CO 4.75
O=C(c1cccnc1)N1CC(=O)N2[C@H](CO)[C@H](c3ccc(-c4ccc(F)cc4)cc3)[C@@H]2C1 0.282
